About 7,900 targets were measured; listed, in parts, are those with a hit and a random draw of the rest. About 0.6% of all pairs of compound and target were hits. Values without a mark were called inactive.
Compound: c1cn2cc(-c3ccc4cn[nH]c4c3)nc(Nc3ccc(N4CCOCC4)cc3)c2n1 [entospletinib]
Test: log2 fold change, soluble protein after heating vs DMSO (PISA); higher = thermal stabilisation; K562 cells, 10 uM, 30 min; active = over 0.2 and 3.5 SD of the protein, either way, in both replicates (recomputed)
In short: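 For each measurement, 10 μM compound was applied for 30 min to K562 cells at 2×10^6 cells/mL. Aliquots were heated for 3 min across 48°C-58°C, pooled, and extracted in PBS with 0.5% NP-40 at 4°C; the supernatant after 21,000xg for 90 min was soluble protein. This was quantified by TMTpro 16plex LC-MS/MS with channel sums equalised, and thermal stability was reported relative to control samples from duplicates, on a log2 fold-change scale.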

Sequence of UniProt Q9Y2A7 (Q9Y2A7 whole entry, looked up): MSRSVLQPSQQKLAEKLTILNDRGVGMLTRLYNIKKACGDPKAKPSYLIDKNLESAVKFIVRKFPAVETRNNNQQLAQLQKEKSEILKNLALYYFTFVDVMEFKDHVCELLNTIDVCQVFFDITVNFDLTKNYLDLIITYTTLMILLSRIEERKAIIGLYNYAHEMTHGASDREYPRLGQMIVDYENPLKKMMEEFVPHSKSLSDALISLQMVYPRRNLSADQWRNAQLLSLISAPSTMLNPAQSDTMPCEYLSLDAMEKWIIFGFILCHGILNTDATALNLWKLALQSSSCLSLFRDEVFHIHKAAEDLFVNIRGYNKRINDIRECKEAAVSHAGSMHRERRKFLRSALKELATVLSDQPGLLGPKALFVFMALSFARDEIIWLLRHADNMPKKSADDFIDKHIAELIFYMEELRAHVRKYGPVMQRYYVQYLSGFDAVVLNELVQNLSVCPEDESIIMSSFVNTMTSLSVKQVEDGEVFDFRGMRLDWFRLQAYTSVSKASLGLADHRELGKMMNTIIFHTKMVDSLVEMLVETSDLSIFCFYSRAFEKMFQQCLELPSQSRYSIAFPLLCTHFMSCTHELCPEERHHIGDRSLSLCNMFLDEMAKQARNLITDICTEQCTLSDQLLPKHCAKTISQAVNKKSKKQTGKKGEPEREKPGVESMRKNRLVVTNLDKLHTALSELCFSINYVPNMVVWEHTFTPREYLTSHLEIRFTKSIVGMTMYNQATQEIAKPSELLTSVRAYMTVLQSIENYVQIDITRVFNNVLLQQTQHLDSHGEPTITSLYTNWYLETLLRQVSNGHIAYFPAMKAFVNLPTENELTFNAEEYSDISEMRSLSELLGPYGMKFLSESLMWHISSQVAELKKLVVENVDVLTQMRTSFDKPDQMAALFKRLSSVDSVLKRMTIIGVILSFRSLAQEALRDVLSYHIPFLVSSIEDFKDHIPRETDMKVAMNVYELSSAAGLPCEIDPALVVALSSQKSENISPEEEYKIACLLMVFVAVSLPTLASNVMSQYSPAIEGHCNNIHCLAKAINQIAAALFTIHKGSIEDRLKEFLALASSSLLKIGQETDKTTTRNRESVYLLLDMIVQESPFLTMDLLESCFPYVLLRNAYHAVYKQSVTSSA
Sequence of UniProt O75607 (O75607 whole entry, looked up): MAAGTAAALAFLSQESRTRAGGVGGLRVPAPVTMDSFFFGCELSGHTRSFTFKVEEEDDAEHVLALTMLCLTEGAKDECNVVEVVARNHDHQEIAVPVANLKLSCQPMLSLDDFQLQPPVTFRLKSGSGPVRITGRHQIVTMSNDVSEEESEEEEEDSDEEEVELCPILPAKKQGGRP
Sequence of UniProt Q9H1E3 (Q9H1E3 whole entry, looked up): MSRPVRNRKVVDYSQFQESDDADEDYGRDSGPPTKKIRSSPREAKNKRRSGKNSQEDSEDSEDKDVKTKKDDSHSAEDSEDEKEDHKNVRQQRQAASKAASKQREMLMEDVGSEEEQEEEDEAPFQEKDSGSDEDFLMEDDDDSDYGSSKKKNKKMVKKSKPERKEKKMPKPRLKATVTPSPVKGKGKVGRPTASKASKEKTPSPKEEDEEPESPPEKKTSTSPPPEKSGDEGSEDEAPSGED
Sequence of UniProt P20585 (P20585 whole entry, looked up): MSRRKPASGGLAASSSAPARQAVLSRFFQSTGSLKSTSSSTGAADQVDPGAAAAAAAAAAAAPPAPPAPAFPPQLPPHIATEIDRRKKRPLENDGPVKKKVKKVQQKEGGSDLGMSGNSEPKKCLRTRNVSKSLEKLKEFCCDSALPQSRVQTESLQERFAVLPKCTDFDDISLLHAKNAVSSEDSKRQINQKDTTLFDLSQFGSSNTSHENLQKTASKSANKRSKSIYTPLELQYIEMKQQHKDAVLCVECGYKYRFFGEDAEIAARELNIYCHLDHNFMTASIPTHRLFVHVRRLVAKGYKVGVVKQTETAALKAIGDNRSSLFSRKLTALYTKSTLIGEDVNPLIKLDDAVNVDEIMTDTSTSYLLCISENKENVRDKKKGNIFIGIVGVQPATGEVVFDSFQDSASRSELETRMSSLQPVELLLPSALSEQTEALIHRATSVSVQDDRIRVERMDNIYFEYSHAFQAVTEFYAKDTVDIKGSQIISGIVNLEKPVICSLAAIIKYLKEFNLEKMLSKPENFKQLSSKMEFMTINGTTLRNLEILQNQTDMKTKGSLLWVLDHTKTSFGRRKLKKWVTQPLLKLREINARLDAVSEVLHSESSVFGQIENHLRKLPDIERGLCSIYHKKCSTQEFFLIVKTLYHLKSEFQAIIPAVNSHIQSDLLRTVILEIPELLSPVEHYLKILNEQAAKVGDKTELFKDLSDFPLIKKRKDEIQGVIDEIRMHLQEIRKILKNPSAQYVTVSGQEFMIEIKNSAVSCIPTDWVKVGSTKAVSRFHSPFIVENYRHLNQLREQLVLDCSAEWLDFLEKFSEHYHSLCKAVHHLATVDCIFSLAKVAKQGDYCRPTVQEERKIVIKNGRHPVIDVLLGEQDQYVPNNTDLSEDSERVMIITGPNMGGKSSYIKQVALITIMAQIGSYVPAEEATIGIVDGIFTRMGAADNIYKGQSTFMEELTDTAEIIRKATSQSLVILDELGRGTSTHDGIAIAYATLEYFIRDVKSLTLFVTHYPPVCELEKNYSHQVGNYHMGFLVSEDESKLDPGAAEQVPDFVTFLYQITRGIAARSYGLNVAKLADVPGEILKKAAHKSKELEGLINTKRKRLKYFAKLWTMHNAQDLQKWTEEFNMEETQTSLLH
Sequence of UniProt Q9Y2I1 (Q9Y2I1 whole entry, looked up): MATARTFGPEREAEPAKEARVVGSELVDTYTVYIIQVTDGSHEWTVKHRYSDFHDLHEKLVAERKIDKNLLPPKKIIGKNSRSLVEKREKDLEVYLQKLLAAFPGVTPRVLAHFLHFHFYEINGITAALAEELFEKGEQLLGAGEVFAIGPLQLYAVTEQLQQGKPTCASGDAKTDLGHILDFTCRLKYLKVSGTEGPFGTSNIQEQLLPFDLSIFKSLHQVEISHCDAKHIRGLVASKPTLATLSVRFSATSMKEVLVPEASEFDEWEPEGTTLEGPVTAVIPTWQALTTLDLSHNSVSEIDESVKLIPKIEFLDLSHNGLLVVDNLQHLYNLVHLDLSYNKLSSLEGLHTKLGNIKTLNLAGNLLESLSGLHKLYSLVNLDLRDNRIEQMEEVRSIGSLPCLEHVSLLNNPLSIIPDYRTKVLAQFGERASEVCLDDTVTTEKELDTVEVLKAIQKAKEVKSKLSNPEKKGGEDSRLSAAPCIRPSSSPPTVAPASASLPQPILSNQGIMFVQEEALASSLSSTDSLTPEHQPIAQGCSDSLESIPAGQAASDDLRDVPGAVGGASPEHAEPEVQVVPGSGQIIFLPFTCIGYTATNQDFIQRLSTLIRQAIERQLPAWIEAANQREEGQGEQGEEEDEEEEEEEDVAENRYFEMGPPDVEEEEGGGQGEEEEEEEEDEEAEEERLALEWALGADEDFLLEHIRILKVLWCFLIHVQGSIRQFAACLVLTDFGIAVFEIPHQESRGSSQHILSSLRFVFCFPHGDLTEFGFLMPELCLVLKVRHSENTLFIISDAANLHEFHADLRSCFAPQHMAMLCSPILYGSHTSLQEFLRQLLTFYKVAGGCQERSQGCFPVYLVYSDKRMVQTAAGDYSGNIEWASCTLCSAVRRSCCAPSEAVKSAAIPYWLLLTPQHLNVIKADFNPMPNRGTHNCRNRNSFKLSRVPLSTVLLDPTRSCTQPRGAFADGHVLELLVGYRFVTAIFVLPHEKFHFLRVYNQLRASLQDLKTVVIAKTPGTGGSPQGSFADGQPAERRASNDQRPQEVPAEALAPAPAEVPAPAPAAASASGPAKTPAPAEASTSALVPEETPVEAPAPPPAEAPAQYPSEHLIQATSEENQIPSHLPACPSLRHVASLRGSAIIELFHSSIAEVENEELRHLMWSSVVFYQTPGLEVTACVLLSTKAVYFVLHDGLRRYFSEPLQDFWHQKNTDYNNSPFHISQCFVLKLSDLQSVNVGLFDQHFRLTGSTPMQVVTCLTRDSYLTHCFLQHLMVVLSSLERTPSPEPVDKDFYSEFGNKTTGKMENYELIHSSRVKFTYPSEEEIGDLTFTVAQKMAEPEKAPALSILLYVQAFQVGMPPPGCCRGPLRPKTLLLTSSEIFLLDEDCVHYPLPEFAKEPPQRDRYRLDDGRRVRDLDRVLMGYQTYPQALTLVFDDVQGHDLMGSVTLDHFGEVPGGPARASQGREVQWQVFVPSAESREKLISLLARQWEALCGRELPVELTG
Sequence of UniProt Q08J23 (Q08J23 whole entry, looked up): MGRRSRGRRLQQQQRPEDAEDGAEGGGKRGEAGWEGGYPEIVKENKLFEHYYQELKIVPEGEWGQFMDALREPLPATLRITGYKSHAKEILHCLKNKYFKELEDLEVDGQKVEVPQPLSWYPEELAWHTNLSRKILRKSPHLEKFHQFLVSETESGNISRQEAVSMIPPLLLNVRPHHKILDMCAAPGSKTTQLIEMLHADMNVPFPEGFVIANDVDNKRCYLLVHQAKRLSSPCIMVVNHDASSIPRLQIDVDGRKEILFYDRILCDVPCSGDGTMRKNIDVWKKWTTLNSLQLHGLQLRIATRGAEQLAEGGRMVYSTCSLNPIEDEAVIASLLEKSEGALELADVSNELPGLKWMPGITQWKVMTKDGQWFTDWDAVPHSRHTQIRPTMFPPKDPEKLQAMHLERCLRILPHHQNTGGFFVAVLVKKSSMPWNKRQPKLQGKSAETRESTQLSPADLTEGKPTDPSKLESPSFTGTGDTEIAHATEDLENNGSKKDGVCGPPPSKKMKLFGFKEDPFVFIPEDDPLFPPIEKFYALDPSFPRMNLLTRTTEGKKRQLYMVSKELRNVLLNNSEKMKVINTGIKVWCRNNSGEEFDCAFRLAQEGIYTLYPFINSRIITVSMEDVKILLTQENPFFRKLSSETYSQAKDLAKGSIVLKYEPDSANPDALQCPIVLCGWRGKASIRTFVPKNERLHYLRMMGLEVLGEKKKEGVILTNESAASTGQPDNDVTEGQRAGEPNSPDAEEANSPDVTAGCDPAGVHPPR

NPM3 (UniProt O75607) was tested, and the log2 fold change was 0.008.
With NCKAP1 isoform 2 (UniProt Q9Y2A7) the log2 fold change was -0.041.
NUCKS1 (UniProt Q9H1E3) was tested, and the log2 fold change was -0.02.
In the case of NOL11 (UniProt Q9H8H0), the log2 fold change is reported as -0.05.
Work on NSUN2 (UniProt Q08J23) yielded a log2 fold change of 0.011.
NISCH (UniProt Q9Y2I1) was tested, and the log2 fold change was 0.045.
NARS2 (UniProt Q96I59) gave a log2 fold change of -0.01.
Work on OXR1 (UniProt Q8N573) yielded a log2 fold change of -0.019.
With NUMB (UniProt P49757) the log2 fold change was -0.008.
NR2C2AP isoform 2 (UniProt Q86WQ0) gave a log2 fold change of 0.004.
MSH3 (UniProt P20585) showed a log2 fold change of -0.095.

From the supplement of paper PMC10849652
